Shown are actives, neighbours in structure and some others; about 2.4% of the full set was active somewhere.
POLB inh – blocks human DNA polymerase beta activity | Pol beta primer extension/strand displacement, fluorescence kinetic | Potency, µM (highest dose often 114 µM), usual class: inhibitors | actives 1.3% (n = 340,000) | P06746
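Preincubation: enzyme (10 nM) with compound, 15 min, RT. Reaction: substrate added to 50 nM final. Reads: 0 and 10 min. Analysis: normalized, Hill fit.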
GLS inhibitor – blocks human kidney-isoform glutaminase activity; O94925; GLS enzymatic activity, qHTS titration; Potency, µM (titrated, usually from 45.5 µM), actives largely listed as inhibitors; actives 0.21% (n = 410,000); AID 624170
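Two-point fluorescence kinetic (t0, 30 min RT) for hKGA; glutamate detected via glutamate oxidase–HRP–Amplex Red. Substrate: 1 mM L-glutamine solution; buffer 45 mM KH2PO4, pH 8.2.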
Pol iota inh – blocks human DNA polymerase iota activity. Pol iota fluorescent replication assay, 10 min. Potency, µM (titrated, usually from 115 µM), actives largely listed as inhibitors. actives 1% (n = 390,000). AID 588590
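Fluorescent replication assay read twice, at 0 min and 10 min after adding 50 nM (final) substrate. Enzyme (10 nM) and compounds were first incubated 15 min at room temperature; enzyme-free buffer wells were negative controls.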
POLH inh – DNA polymerase eta (human) inhibition; Q9Y253; actives 1.2% (n = 390,000); AID 588591; recombinant Pol eta, fluorescent DNA replication assay; Potency, µM (doses to about 114 µM), actives largely listed as inhibitors
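Pol eta at 10 nM preincubated with compounds 15 min at room temperature; reaction started with fluorescent substrate (50 nM final) and read kinetically at 0 and 10 min.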
Pol kappa inh – DNA polymerase kappa (human) inhibition; Q9UBT6; purified Pol kappa, fluorescent DNA synthesis assay, 10 min; Potency, µM (titrated, usually from 107 µM), usual class: inhibitors; actives 0.53% (n = 400,000); AID 588579
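10 nM Pol kappa was preincubated with compounds for 15 min at room temperature. Reaction started with 50 nM (final) substrate. Fluorescence read kinetically at 0 and 10 min.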
APE1 inh – APE1 (human) endonuclease inhibition. recombinant APE1, TAMRA/BHQ-2 abasic DNA cleavage fluorescence. actives 0.35% (n = 350,000). AID 2517. Potency, µM (doses to about 65.8 µM), actives largely listed as inhibitors; further: nearly all actives have a fitted effect of over 55% in size
Target sequence (P27695 whole entry, looked up): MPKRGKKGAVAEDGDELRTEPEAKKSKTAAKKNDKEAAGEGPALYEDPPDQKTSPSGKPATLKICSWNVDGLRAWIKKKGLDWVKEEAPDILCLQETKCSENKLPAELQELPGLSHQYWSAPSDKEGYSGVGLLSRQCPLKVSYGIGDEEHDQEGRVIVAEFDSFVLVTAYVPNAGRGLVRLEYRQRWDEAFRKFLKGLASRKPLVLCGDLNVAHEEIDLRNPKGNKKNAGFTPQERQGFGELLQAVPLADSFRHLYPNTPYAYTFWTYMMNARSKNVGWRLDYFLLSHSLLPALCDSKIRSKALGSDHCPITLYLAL
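0.75 nM APE1 + cpd, 15 min RT; start w/ 50 nM TAMRA/BHQ-2 THF-abasic dsDNA; kinetic fluor 525/598 nm ×3 reads @60 s; Δ(read3−read1); normalized to DMSO and NSC13755 control wells.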
Of the large screens only hits and unclear results are named; the others gave an inactive call; ! = not active in a repeat. The call rests on the fitted dose curve; in most records, active means well fitted curve in the direction sought with a large enough effect; inconclusive means small, poorly fitted or top-dose-only effect, or another doubt; inactive means no such curve, though single readings can be large; an effect the other way counts as inactive or inconclusive.

Nc1ccc2cccc(O)c2c1	Pol iota inh 12.6µM, POLH inh 22.4µM, Pol kappa inh 79.4µM (no result: POLB inh, APE1 inh)
O=C(N/N=C/C(Cl)=C/c1ccc([N+](=O)[O-])cc1)C(=O)Nc1cccc(C(=O)O)c1	POLB inh inconclusive, Pol iota inh inconclusive, POLH inh 50.1µM, APE1 inh inconclusive
Cc1[nH][nH]c(=O)c1C(c1ccc(-c2ccc(F)cc2)o1)c1c(C)[nH][nH]c1=O	POLB inh inconclusive, Pol iota inh 7.1µM
CN(/C=C/C(=C/C=[N+](C)c1ccccc1)OCCCS(=O)(=O)[O-])c1ccccc1	POLB inh 28µM, Pol iota inh inconclusive, POLH inh inconclusive, Pol kappa inh inconclusive, APE1 inh inconclusive
CCn1c(CSc2nnc(-c3ccncc3)n2C)nc2cc(C(=O)O)ccc21	Pol iota inh 25.1µM
CCCN(CCC)c1ccc(/C=C/c2sc3ccccc3[n+]2CCCCI)cc1	Pol iota inh 79µM, Pol kappa inh inconclusive (no result: POLB inh, GLS inhibitor, POLH inh, APE1 inh)
COc1ccc(C(=O)NC(C)c2nnc(SCc3ccc(Cl)c(Cl)c3)n2C)cc1 (stereo unspecified)	none
CCOc1ccccc1Nc1nnc(-c2cc3cc(OC)ccc3oc2=O)s1	POLB inh inconclusive, Pol iota inh inconclusive, POLH inh 56µM (no result: APE1 inh)
O=C(Nc1ccc(Br)cc1)c1cccc2c1C(=O)N(C1CCCCC1)C2	none
CN(C)c1ccc(C=Nc2ccccc2C(N)=O)cc1	Pol iota inh 89.1µM
Cc1cc(NC(=O)CSc2ncnc3sccc23)no1	none
CCC(C(=O)O)N1C(=O)/C(=C/C(C)=C/c2ccccc2)SC1=S (stereo unspecified)	Pol iota inh inconclusive
Nc1c(N=Nc2ccc(-c3ccc(N=Nc4cc(S(=O)(=O)O)c5ccccc5c4N)cc3)cc2)cc(S(=O)(=O)O)c2ccccc12	GLS inhibitor inconclusive, Pol kappa inh 1.1µM, APE1 inh 32µM (no result: POLB inh, Pol iota inh, POLH inh)
NCCCn1c(C(=O)c2cc(Cl)c(N)c(Cl)c2)c2ccc([N+](=O)[O-])cc2[n+]1[O-]	none (no result: POLB inh)
Oc1ccc2ccccc2c1C=Nc1ccc(N2CCOCC2)cc1	POLB inh inconclusive
COc1ccc(/C=N/OCC(=O)Nc2cc(C)on2)cc1OC	none
COc1ccccc1N1CCN(Cc2cc3c(cc2[N+](=O)[O-])OCO3)CC1	Pol iota inh inconclusive
COc1ccc(N2CCN(C(=O)CN3C(=O)c4ccccc4S3(=O)=O)CC2)cc1	none
COCCCNc1nc2cc(OC)c(OC)cc2c2nc(-c3ccccc3)nn12	none
CC(C)n1cc(/C=N/Nc2ccc(Cl)c(C(=O)O)c2)c2ccccc21	POLB inh 32µM, APE1 inh inconclusive (no result: GLS inhibitor, Pol iota inh, POLH inh, Pol kappa inh)
O=C(CN1CCN(S(=O)(=O)c2ccc(Cl)cc2)CC1)c1ccc(O)c(O)c1	POLB inh inconclusive, Pol iota inh 14µM, POLH inh inconclusive, Pol kappa inh 20µM
CCCC(=O)N(Cc1cc(=O)[nH]c2ccccc12)c1cccc(C)c1	none
O=C1NC(c2ccccc2Br)=N/C1=C\c1ccco1	POLB inh inconclusive, Pol iota inh inconclusive, Pol kappa inh 79.4µM
O=S(=O)(N/N=C\c1ccccc1O)c1ccc(Cl)cc1	none
OCCNc1c2ccccc2nc2ccccc12	POLB inh 18µM, Pol iota inh inconclusive, Pol kappa inh inconclusive, APE1 inh inconclusive
O=c1cc(Cl)[nH]c(=O)n1Cc1ccccc1	none
COCCNC(=O)CCc1nc(-c2ccccc2)no1	none
O=C(O)CCC(=O)NNc1nc2ccccc2nc1-c1ccccc1	GLS inhibitor 11.2µM
CCOC(=O)COc1ccccc1C1C(C(=O)OC)=C(C)NC2=C1C(=O)c1ccccc12 (stereo unspecified)	none (no result: APE1 inh)
CS/C(=N\S(=O)(=O)c1cccs1)NC(=O)CSc1nc2ccccc2s1	POLB inh inconclusive, GLS inhibitor inconclusive, Pol iota inh inconclusive, POLH inh 50µM
O=C(O)/C=C\C(=O)Nc1ccc(Oc2ccccc2)cc1	none
CC1CCC(NC(=O)C(=O)Nc2ccc3c(c2)OCO3)CC1 (stereo unspecified)	none
COC(=O)CSc1nc(-c2ccccc2)nc2ccc(F)cc12	none (no result: GLS inhibitor)
CCOC(=O)c1cc(-c2ccco2)nn1-c1ccc(C)cc1	POLB inh inconclusive, POLH inh inconclusive
CC1=NN(c2ccc(C(=O)O)cc2)C(=O)CC1	POLB inh inconclusive
CCN1CCN(CC(=O)Nc2nc3ccc(OC)cc3s2)CC1	none
CCN(CCCCOC(=O)c1ccc(OC)c(OC)c1)[C@@H](C)Cc1ccc(OC)cc1	none (no result: POLB inh, Pol iota inh, POLH inh, APE1 inh)
COC(=O)c1[nH]c2c(c1C)C(=O)CC(c1cccc(OC)c1)C2 (stereo unspecified)	POLB inh 44.7µM, Pol iota inh inconclusive
Cc1ccc2c(c1)c1nnc(SCC(=O)Nc3ccccc3C(F)(F)F)nc1n2CC(=O)O	none
Cc1ccc(S(=O)(=O)N2CC=C(c3c(C)n(CC(=O)N4CCCC4)c4ccccc34)CC2)cc1C	Pol iota inh 79.4µM (no result: APE1 inh)
Cc1oc2c(O)c(O)ccc2c(=O)c1-c1cnn(-c2ccccc2)c1	Pol iota inh inconclusive, POLH inh inconclusive, Pol kappa inh 39.8µM
Cc1ccc(N2C(=O)c3cccc4c(N)ccc(c34)C2=O)c2cccnc12	POLB inh inconclusive, Pol iota inh 79µM, POLH inh inconclusive, Pol kappa inh inconclusive, APE1 inh inconclusive
COc1ccc(OC)c2c(C)c(C)[nH]c12	POLB inh 28.2µM
COc1ccc(OC)c(Nc2nc(NCCCN(C)C)nc(N)c2[N+](=O)[O-])c1	POLB inh 35.5µM, Pol iota inh 31.6µM, POLH inh 50.1µM, Pol kappa inh inconclusive, APE1 inh inconclusive
CC1(C)CC[C@]2(C(=O)n3ccnc3)CC[C@]3(C)[C@H](C(=O)C=C4[C@@]5(C)C=C(C#N)C(=O)C(C)(C)[C@@H]5CC[C@]43C)[C@@H]2C1	GLS inhibitor 10µM, Pol iota inh 14µM, POLH inh 3.5µM (no result: POLB inh, APE1 inh)
Cc1ccc2c(=O)c(C(=O)c3ccc(F)cc3)cn(CC(=O)NCc3ccco3)c2n1	POLB inh inconclusive, Pol iota inh inconclusive, POLH inh inconclusive, Pol kappa inh inconclusive
CCC(c1nnc(SCC(=O)Nc2cc(C)on2)o1)N(C)C (stereo unspecified)	POLH inh inconclusive (no result: POLB inh)
O=C1C(c2[nH]c3ccc(S(=O)(=O)O)cc3c2O)=Nc2ccc(S(=O)(=O)O)cc21	Pol iota inh 25.1µM, Pol kappa inh inconclusive, APE1 inh inconclusive (no result: POLB inh, POLH inh)
Cc1ccc(C)n1-c1ccc(-c2ccn[nH]2)cc1	POLB inh 22.4µM
FC(F)(F)c1ccccc1CN1CCCC(N2CCN(c3ccccc3)CC2)C1 (stereo unspecified)	none

High-throughput results: PubChem BioAssay, National Center for Advancing Translational Sciences (NCATS)
